Most compounds without a hit are left out; they make up all but 1.6% or so of the library.
KCNQ2 enhance – potentiators of rat KCNQ2 potassium channel | 0.54% of 310,000 active | B-score at 10 µM | CHO-K1 KCNQ2, FluxOR thallium flux fluorescence; stronger effect = higher value | Potassium voltage-gated channel subfamily KQT member 2 (Rattus norvegicus), O88943;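 active = fluorescence ratio B-score at least 3 SD of library B-scores, with initial fluorescence B-score within 3 of them, cut at about 5.3 in these data; same plate scores as AID 2156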;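 also: B-score of peak minus minimum over baseline fluorescence ratio after K+ and Tl+ stimulus; positive B-score means potentiation of KCNQ2 with more thallium influx and brighter signal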
KCNQ2 inh – rat KCNQ2 potassium channel inhibitors, primary screen, cell-based, CHO-K1, FluxOR thallium flux, B-score. Potassium voltage-gated channel subfamily KQT member 2 (Rattus norvegicus), O88943. 20 min; stronger effect = lower value. B-score at 10 µM. 1.1% of 310,000 active. AID 2156, 2009;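 active = fluorescence ratio B-score at most minus 3 library SDs, with starting brightness B-score within 2 library SDs, cut at about -5.5 in these data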
Kir21 conf inh – mouse Kir2.1 channel blockers, retest, confirmation, cell-based, FluxOR thallium flux, duplicate; shares compounds with KCNQ2 enhance; Kir2.1-expressing cells, FluxOR thallium flux fluorescence; stronger effect = lower value; Tl flux remaining, % of negative control (stronger effect = lower value), % at 10 µM; 41% of 2,300 active; AID 2032, 2009;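 active = Primary-screen hit whose thallium flux fell at least 3 control SD below untreated wells in both duplicates, with normal baseline fluorescence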;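 also: 0% = blank wells without stimulus and 100% = stimulated no-compound controls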
HEK293 Tl flux – parental HEK293 activity in Kir2.1 inhibitor counter-screen | shares compounds with KCNQ2 enhance | parental HEK293 cells, FluxOR thallium flux fluorescence; 0% = unstimulated blank wells | FluxOR signal as % of negative control (100 = no effect), % at 10 µM | 19% of 2,300 active | AID 2105;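 active = dye signal at least 3 control SD above or below untreated wells in both duplicates, raw fluorescence within 3, either direction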;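 also: percent is based on the flux ratio of peak minus minimum fluorescence over baseline F0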
CHO-K1 Tl ctr – nonspecific thallium flux increase in parental CHO-K1, confirmation, counter-screen for KCNQ2 potentiator project, cell-based, FluxOR thallium flux, duplicate; 43% of 1,200 active; activity increase over 3SD of controls, % at 10 µM; parental CHO-K1 cells, FluxOR thallium flux fluorescence; zero = vehicle mean+3SD, 100% = vehicle-minus-blank window; shares compounds with KCNQ2 enhance;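 active = signal rise of at least 3 SD above the untreated control mean, in both duplicate wells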;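 also: counter screen of KCNQ2 potentiator hits so any rise reflects channel-independent effects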
KCNQ1 sel pot – human KCNQ1 channel potentiation off-target, confirmation, selectivity assay for KCNQ2 potentiator project, cell-based, CHO, FluxOR thallium flux. shares compounds with KCNQ2 enhance. CHO KCNQ1 stable, FluxOR thallium flux fluorescence; beyond 3SD, as % of vehicle-control signal. activation over 3SD threshold, % at 10 µM. 28% of 1,200 active;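 active = fluorescence ratio rise of at least 3 SD of vehicle wells above their mean, in both replicate wells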;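 also: 0% = vehicle mean plus 3 SD and 100% = vehicle minus unstimulated blank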
KCNQ2 pot confirm – rat KCNQ2 channel potentiators, confirmation, cell-based, CHO, FluxOR thallium flux, duplicate. shares compounds with KCNQ2 enhance. CHO-KCNQ2 cells, FluxOR thallium flux fluorescence. potentiation, less the hit threshold, % at 10 µM. 68% of 1,200 active. AID 2287, 2010;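 active = fluorescence ratio rising 3 SD or more over the vehicle control mean in both replicates, plus primary screen hit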;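 also: peak minus minimum thallium fluorescence divided by baseline after K/Tl stimulus; 0% = vehicle mean plus 3 SD and 100% = vehicle minus unstimulated blank difference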
Kir2-1 sel – mouse Kir2.1 channel activation off-target, confirmation, selectivity assay for KCNQ2 potentiator project, cell-based, HEK293, FluxOR thallium flux. shares compounds with KCNQ2 enhance. HEK293 Kir2.1, FluxOR thallium flux fluorescence. activity over 3SD threshold, % at 10 µM. 2% of 1,200 active;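 active = fluorescence ratio rise of at least 3 SD above the vehicle-control mean, seen in both replicates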;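 also: 0% = vehicle mean plus 3 SD and 100% = vehicle minus no-stimulus blank window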
KCNQ2 W236L MoA – potentiators of retigabine-insensitive KCNQ2 W236L, mechanism study for KCNQ2 potentiator project, cell-based, rat KCNQ2 W236L, CHO, automated patch clamp; AID 2558, 2010; 10% of 940 active; current increase over 3SD of negative controls (%), stronger effect = higher value, % at 25 µM; shares compounds with KCNQ2 enhance; automated patch clamp current;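 active = current increase at least 3 SD of the untreated controls above them in both duplicate recordings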
Target sequence (O88943 whole entry W236L, looked up): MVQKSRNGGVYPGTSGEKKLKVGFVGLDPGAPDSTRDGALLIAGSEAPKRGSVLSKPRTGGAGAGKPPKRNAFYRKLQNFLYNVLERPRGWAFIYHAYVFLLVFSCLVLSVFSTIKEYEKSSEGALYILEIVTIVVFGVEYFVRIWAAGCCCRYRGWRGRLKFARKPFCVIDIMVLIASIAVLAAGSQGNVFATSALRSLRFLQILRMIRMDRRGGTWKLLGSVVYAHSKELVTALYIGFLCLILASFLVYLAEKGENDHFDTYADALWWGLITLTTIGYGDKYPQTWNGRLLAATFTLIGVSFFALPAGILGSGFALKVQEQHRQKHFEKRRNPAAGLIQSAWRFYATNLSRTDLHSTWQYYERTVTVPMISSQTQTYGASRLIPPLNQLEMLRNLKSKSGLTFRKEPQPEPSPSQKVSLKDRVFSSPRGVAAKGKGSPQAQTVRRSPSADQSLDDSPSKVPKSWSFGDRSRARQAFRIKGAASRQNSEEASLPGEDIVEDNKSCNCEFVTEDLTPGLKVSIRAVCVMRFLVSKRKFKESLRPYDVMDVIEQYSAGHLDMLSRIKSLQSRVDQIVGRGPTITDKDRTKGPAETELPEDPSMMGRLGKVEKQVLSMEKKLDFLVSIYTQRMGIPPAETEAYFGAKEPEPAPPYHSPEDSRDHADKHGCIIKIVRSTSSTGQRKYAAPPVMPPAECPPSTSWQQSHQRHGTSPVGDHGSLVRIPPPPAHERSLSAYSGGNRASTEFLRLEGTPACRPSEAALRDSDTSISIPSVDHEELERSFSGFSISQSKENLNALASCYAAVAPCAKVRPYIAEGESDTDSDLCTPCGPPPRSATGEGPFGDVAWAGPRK
Numbers without * were called inactive; i = inactive; . = no result shown.

SMILES | KCNQ2 enhance | KCNQ2 inh | Kir21 conf inh | HEK293 Tl flux | others
CCc1ccc(NC(=O)Cc2ccc(NC3=NC4CS(=O)(=O)CC4S3)cc2)cc1 (configuration not stated) | . | i | . | .
Cc1cc(C)c2ccc(/C=N/O)nc2c1O | 11.6* | i | i | i | CHO-K1 Tl ctr=146.6*;KCNQ1 sel pot=12.0*;KCNQ2 pot confirm=-3.2;Kir2-1 sel=-17.3;KCNQ2 W236L MoA=i
Cc1sc2nc[nH]c(=S)c2c1-c1ccccc1 | 11.7* | i | i | i | CHO-K1 Tl ctr=-12.0;KCNQ1 sel pot=13.3*;KCNQ2 pot confirm=39.7*;Kir2-1 sel=-23.7;KCNQ2 W236L MoA=i
CCCc1nc2sc3c(c2c(=O)n1NC(=O)CCC(=O)OC)CCCC3 | 9.3* | i | i | i | CHO-K1 Tl ctr=6.2*;KCNQ1 sel pot=3.4*;KCNQ2 pot confirm=31.4*;Kir2-1 sel=-25.3;KCNQ2 W236L MoA=i
CC1=CCC2C(=O)N(c3ccc(OC(=O)c4ccco4)cc3)C(=O)C2C1 (configuration not stated) | . | i | 63.5%* | 128.5%*
CC(=O)NS(=O)(=O)c1ccc(NC(=O)c2cccc3ccccc23)cc1 | 0.42 | i | . | .
COc1ccc(Cl)cc1NS(=O)(=O)c1ccc(OC)c(OC)c1 | . | i | 51.0%* | 139.5%*
C/C(=N\NC(=O)c1cc2ccccc2cc1O)c1cc2ccccc2o1 | 20.7* | i | i | 451.5%* | CHO-K1 Tl ctr=93.3*;KCNQ1 sel pot=-9.2;KCNQ2 pot confirm=69.2*;Kir2-1 sel=-17.9;KCNQ2 W236L MoA=i
COc1ccc(OC)c(NC(=O)Cn2c(=O)n(CC3CCCO3)c(=O)c3cc(OC)c(OC)cc32)c1 (configuration not stated) | . | i | . | .
CCc1ccc(NC(=O)c2cccc(C(=O)Nc3ccc(CC)cc3)n2)cc1 | 0.46 | i | . | .
CC(C)CN(C(=O)CCCSc1nc2ccccc2[nH]1)c1c(N)n(Cc2ccccc2)c(=O)[nH]c1=O | . | i | . | .
CCC(=O)Nc1ccc(NC(=O)C23CC4CC(CC(C4)C2)C3)cn1 | . | i | . | .
O=C(Nc1ncccn1)c1cc([N+](=O)[O-])cc([N+](=O)[O-])c1 | 0.84 | i | . | .
Cc1ccc(C2=NOC(C)(c3nnc(-c4ccc(Cl)cc4)o3)C2)cc1 (configuration not stated) | . | i | . | .
Fc1ccc(CN2CCCN(Cc3nc(-c4ccc5c(c4)OCO5)no3)CC2)cc1 | . | i | 44.5%* | i
CCC(=O)Nc1ccc(C(=O)NCc2ccccn2)cc1 | 1.81 | i | . | .
Cc1c(C(=O)N/N=C/c2cccs2)nnn1-c1nonc1N | 0.58 | i | . | .
COc1ccc(/C=N/NC(=O)c2cc3c(ccc4ccccc43)o2)cc1OC | 0.7 | i | . | .
CCC[C@H]1COCCS(=O)(=O)N1Cc1ccc(Br)cc1 | 0.37 | i | i | 127.5%*
CC(C)CN(CC(C)C)C(=O)CS(=O)(=O)Cc1ccccc1 | . | i | . | .
O=c1[nH]c2cc(NCCO)c([N+](=O)[O-])cc2[nH]1 | 0.42 | i | . | .
COc1ccc([N+](=O)[O-])cc1/C=N/NC(=O)CNC(=O)c1cccc(F)c1 | . | i | . | .
O=c1c2cc(Cl)ccc2nc(-c2ccccc2)n1O | 6.54* | i | i | 325.5%* | CHO-K1 Tl ctr=5.6*;KCNQ1 sel pot=9.7*;KCNQ2 pot confirm=37.5*;Kir2-1 sel=-20.1;KCNQ2 W236L MoA=i
CC(C)(C)c1nc(SCC(=O)c2ccccc2)c2ccccc2n1 | 18.9* | i | i | i | CHO-K1 Tl ctr=-2.5;KCNQ1 sel pot=52.3*;KCNQ2 pot confirm=26.5*;Kir2-1 sel=-29.7;KCNQ2 W236L MoA=i
O=C(NC1CCN(Cc2ccccc2)CC1)c1cccc(OC(F)F)c1 | 0.15 | i | . | .
SMILES | KCNQ2 enhance | KCNQ2 inh | Kir21 conf inh | HEK293 Tl flux | others
CC(=O)c1ccc(OCC(C)Oc2ccc(C#N)cc2)cc1 (configuration not stated) | . | i | . | .
Cc1cc(N=Cc2cc(Br)ccc2O)no1 | 9.12* | i | i | i | CHO-K1 Tl ctr=-17.5;KCNQ1 sel pot=-7.0;KCNQ2 pot confirm=0.8*;Kir2-1 sel=-21.7;KCNQ2 W236L MoA=i
c1ccc(-c2ccccc2OCCOCCN2CCc3ccccc3C2)cc1 | . | i | 50.5%* | i
COc1ccc(NC(=O)[C@H](Cc2c[nH]c3ccccc23)NC(=O)[C@@H]2Cc3ccccc3CN2)cc1 | . | i | . | .
Cc1ccc(S(=O)(=O)NCC(C)n2cncn2)cc1C (configuration not stated) | 0.56 | i | . | .
COC(=O)c1ccc(C2c3c(oc4ccc(Cl)cc4c3=O)C(=O)N2CCN2CCOCC2)cc1 (configuration not stated) | . | i | . | .
O=C(c1ccco1)N1CCN(CCOCCOc2cccc3ccccc23)CC1 | 0.35 | i | . | .
CC(C)(C)NC(=O)c1ccc(NC(=O)c2ccccc2-c2ccccc2C(=O)O)cc1 | . | i | . | .
COC(=O)c1sc(NC(=S)NC(=O)c2ccccc2C)nc1C | 12.2* | i | i | 302.0%* | CHO-K1 Tl ctr=-4.0;KCNQ1 sel pot=32.6*;KCNQ2 pot confirm=46.6*;Kir2-1 sel=-37.0;KCNQ2 W236L MoA=i
O=C(CCc1nnc2ccc(NCc3ccccc3Cl)nn12)NC1CCCCC1 | 0.08 | i | . | .
N#CCSCC(=O)Nc1ccc(Cl)cc1 | 0.01 | i | . | .
CCCCNC(=O)O/N=C(\N)CS(=O)(=O)C(C)(C)C | . | i | . | .
CCOC(=O)CSC1=NC(=O)/C(=C\c2ccc(Cl)cc2)S1 | 0.04 | i | . | .
O=C(CC1CCCC1)Nc1ccc2c(c1)CCC2 | 26.3* | i | i | i | CHO-K1 Tl ctr=-48.4;KCNQ1 sel pot=-16.5;KCNQ2 pot confirm=80.4*;Kir2-1 sel=-38.9;KCNQ2 W236L MoA=i
CCCN1CCC2(CC1)NC(C(=O)O)Cc1c2[nH]c2ccccc12 (configuration not stated) | . | i | . | .
CC(=O)Nc1ccc(NCC(=O)c2ccccc2)cc1 | . | i | . | .
O=C(c1ccc(OC2CCN(CCCc3ccccc3)CC2)cc1)N1CCCC1 | 0.48 | i | 72.5%* | i
CCn1cc(C(=O)NNC(=O)c2ccc(Cl)cc2)c(=O)c2ccc(C)nc21 | . | i | . | .
CCC(NC(=S)NC1CCCCC1)c1ccc(C)cc1 (configuration not stated) | 22* | i | i | i | CHO-K1 Tl ctr=-6.5;KCNQ1 sel pot=-14.8;KCNQ2 pot confirm=71.2*;Kir2-1 sel=-46.2;KCNQ2 W236L MoA=i
Cc1ccc(S(=O)(=O)Nc2nc3ccccc3nc2Nc2cccc(S(=O)(=O)N3CCCC3)c2)cc1 | . | i | . | .
CCOc1ccc(/C=C(\C)C(=O)c2c(C)cc(C)[nH]c2=O)cc1 | . | i | . | .
CC(C)Cn1c(SCC(=O)c2ccc(Cl)s2)nnc1-c1ccco1 | -6.82 | -6.82* | 49.5%* | 138.5%*
CCn1c(CSCc2ccc(F)cc2)nnc1SCC(=O)NCc1ccccc1 | . | i | . | .
